Measured values: ChEMBL document CHEMBL4513135, “CO-ADD screening of IQOG CSIS (Spain) compounds”
Potency and affinity values are given separately.

How the values were obtained:
Staphylococcus aureus = conditions: Concentration 32 ug.mL-1; ASSAY_TEST Inhibition of Bacterial Growth; detection method Absorption (OD600); MEDIA CAMHB; plate type 384well; NBS; CORNING #3640; time 18 hr
Escherichia coli = conditions: Concentration 32 ug.mL-1; ASSAY_TEST Inhibition of Bacterial Growth; detection method Absorption (OD600); MEDIA CAMHB; plate type 384well; NBS; CORNING #3640; time 18 hr

SMILES	Inhibition (Staphylococcus aureus)	Inhibition (Escherichia coli)
COc1ccccc1[C@H]1c2c(ccc3ccccc23)O/C(=N\Br)[C@@]1(Br)C#N	33.19%	14.2%
Cc1cnc2ccc(Br)cn12	2.9%	6.35%
COc1cccc(C2c3ccc4ccccc4c3OC(=NBr)C2(Br)C#N)c1 (stereo not drawn)	27.48%	-7.21%
C#CCNc1cccc(F)n1	34.2%	-22.48%
CC(=O)Oc1ccc(C=C2N=C(c3ccccc3)OC2=O)cc1	10.97%	17.49%
O=C1SC(SCc2ccccc2)=NC1=Cc1cccc(OCc2ccccc2)c1	-1.09%	7.89%
COc1ccccc1C1c2ccc3ccccc3c2OC(=NBr)C1(Br)C#N (stereo not drawn)	25.54%	-9.86%
Cc1nn(-c2ccccc2)c2ncn3nc(-c4ccccc4)nc3c12	11.88%	13.25%
CC(=O)NC(=Cc1ccccc1)C(=O)O	13.69%	10.22%
N#Cc1c(NC2CCC(Cc3ccccc3)CC2)nc(NC2CCN(Cc3ccccc3)CC2)c(C#N)c1-c1ccccc1 (stereo not drawn)	4.21%	-8.77%
CCOC(=O)CCc1c[nH]c2ccccc12	-15.79%	-15.2%
O=C(N/N=C/c1c[nH]c2ccccc12)c1ccco1	13.11%	12.98%
NNC(=O)CCc1c[nH]c2ccccc12	1.93%	6.66%
CCOC(=O)C1=C(C)OC(N)=C(C#N)C1c1cccs1 (stereo not drawn)	8.64%	-14.26%
